In the supplement of paper PMC13380429:

System: Vero E6 infected with SARS-CoV-2
Assay: inhibition of SARS-CoV-2 cytopathic effect; higher = more antiviral protection, active = above 15
Conditions: 48 h

Measured: inhibition of SARS-CoV-2 cytopathic effect

CCN(CC)CCCC(C)Nc1ccnc2cc(Cl)ccc12 (stereo not given) [chloroquine]
inactive: 1 nM -1.07% | 8.33 nM -2.02% | 100 nM 0.51% | 833.33 nM -0.4% | 10000 nM -1.51%

O=c1[nH]c2ccccc2n1CCCN1CCN(C(c2ccccc2)c2ccccc2)CC1 [oxatomide]
inactive: 1 nM -0.36% | 8.33 nM 2.61% | 100 nM 1.85% | 833.33 nM 1.64% | 10000 nM -7.26%

CCC(=O)O[C@]1(C(=O)CO)CC[C@H]2[C@@H]3CCC4=CC(=O)CC[C@]4(C)[C@H]3CC[C@@]21C
inactive: 1 nM 0.99% | 8.33 nM 0.06% | 100 nM -0.33% | 833.33 nM 1.21% | 10000 nM 2.45%

O=c1[nH]c(=O)n([C@H]2C[C@H](O)[C@@H](CO)O2)cc1/C=C/Br [brivudine]
inactive: 1 nM 1.67% | 8.33 nM 0.21% | 100 nM 0.44% | 833.33 nM -0.42% | 10000 nM -0.09%

CSc1nc(NC2CCCC2)c([N+](=O)[O-])c(NC2CCCC2)n1
inactive: 1 nM -0.65% | 8.33 nM -0.38% | 100 nM 1.31% | 833.33 nM -0.4% | 10000 nM -0.11%

C=C(C)CN1CC[C@]23c4c5ccc(O)c4O[C@H]2c2[nH]c4ccccc4c2C[C@@]3(O)C1C5
inactive: 1 nM 1.25% | 8.33 nM -1.87% | 100 nM 0.33% | 833.33 nM 0.21% | 10000 nM 1.05%

O=C(O)CC/C=C\C[C@@H]1CO[C@H](c2ccccc2Cl)O[C@@H]1c1ccccc1O (racemic)
inactive: 1 nM 0.52% | 8.33 nM 1% | 100 nM -2.37% | 833.33 nM 0.59% | 10000 nM -2.08%

CC(=O)N[C@H](Cc1ccc2ccccc2c1)C(=O)N[C@H](Cc1ccc(Cl)cc1)C(=O)N[C@H](Cc1cccnc1)C(=O)N[C@@H](CO)C(=O)N[C@@H](Cc1ccc(O)cc1)C(=O)N[C@H](CCCNC(N)=O)C(=O)N[C@@H](CC(C)C)C(=O)N[C@@H](CCCNC(=N)N)C(=O)N1CCC[C@H]1C(=O)N[C@H](C)C(N)=O [cetrorelix]
inactive: 1 nM -4.73% | 8.33 nM -2.29% | 100 nM 5.4% | 833.33 nM 5.13% | 10000 nM 8.43%

O=C(Nc1ccncc1)c1cc([N+](=O)[O-])ccc1Cl
inactive: 1 nM -0.14% | 8.33 nM 1.74% | 100 nM -1.69% | 833.33 nM -1.5% | 10000 nM 14.7%

Cc1[nH]nc(C(F)(F)F)c1Cc1sc2c(c1C(=O)N1C[C@](C)(O)CO1)c(=O)n(C)c(=O)n2C(C)C
inactive: 1 nM 1.31% | 8.33 nM -1.35% | 100 nM 1.71% | 833.33 nM 0.45% | 10000 nM 2.23%

COc1ccc(Nc2nccc(NCCO)n2)cc1 [cardiogenol-C]
inactive: 1 nM 0.83% | 8.33 nM -0.02% | 100 nM -0.4% | 833.33 nM 0.3% | 10000 nM 1.2%

O=C(Nc1cnc(Cl)nc1)c1ccc(F)c(F)c1
inactive: 1 nM 1.95% | 8.33 nM 1.13% | 100 nM 2.59% | 833.33 nM -0.85% | 10000 nM 0.14%

c1ccc(CC2=NCCN2)cc1 [tolazoline]
inactive: 1 nM -0.5% | 8.33 nM 0.92% | 100 nM 1.33% | 833.33 nM 2.41% | 10000 nM -0.69%

O=C(O)c1ccc(OCCn2ccnc2)cc1 [dazoxiben]
inactive: 1 nM 1.06% | 8.33 nM 2.92% | 100 nM 3.5% | 833.33 nM -0.21% | 10000 nM -0.65%

CCc1ccc(C2=CC(C)(C)Sc3ccc(C#Cc4ccc(C(=O)O)cc4)cc32)cc1
inactive: 1 nM 0.1% | 8.33 nM 2.14% | 100 nM 1.4% | 833.33 nM 1.53% | 10000 nM 3.68%

CO[C@@]1(NC(=O)Cc2cccs2)C(=O)N2C(C(=O)O)=C(COC(N)=O)CS[C@@H]21 [cefoxitin]
inactive: 1 nM -0.07% | 8.33 nM -1.13% | 100 nM -0.89% | 833.33 nM 0.12% | 10000 nM 1.09%

CC(=O)OCC(=O)[C@H]1CC[C@H]2[C@@H]3CCC4=CC(=O)CC[C@]4(C)[C@H]3CC[C@]12C [deoxycorticosterone-acetate]
inactive: 1 nM -2.24% | 8.33 nM 0.58% | 100 nM -1.58% | 833.33 nM -4.23% | 10000 nM -0.48%
